These results are taken from PubChem BioAssay (EPA / NIEHS).

Common to all, as to details: mRNA level, 48 h; actives raise or lower the signal
Read-out in test [1]: Pro-epidermal growth factor (Homo sapiens) (UniProt P01133)
Description: LTEA_HepaRG_EGF: Life Technologies and Expression Analysis (LTEA) Assay for Epidermal growth factor (EGF) using HepaRG (AID 2283489). The method, boiled down:
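Differentiated human HepaRG cells, plated 48 h then switched to serum-free induction medium, were exposed for 48 h to test chemicals (8-point half-log series, top 100 uM, 0.5% DMSO). EGF mRNA was quantified by qRT-PCR, normalized to ACTB, GAPDH, POLR2A.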

Read-out in test [2]: Early growth response protein 1 (EGR1) transcription factor, EGR1 (gene 1958)
The test can be described thus: LTEA_HepaRG_EGR1: Life Technologies and Expression Analysis (LTEA) Assay for Early growth response protein 1 (EGR1) transcription factor using HepaRG (AID 2283490). The method, boiled down: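 HepaRG, 48 h exposure, 8-pt half-log series from 100 uM, 0.5% DMSO vehicle; EGR1 transcript by TaqMan qRT-PCR (Fluidigm array), housekeeping-normalized; bidirectional fit relative to DMSO baseline.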

Read-out in test [3]: Ezrin (EZR), EZR (gene 7430)
The test can be described thus: LTEA_HepaRG_EZR: Life Technologies and Expression Analysis (LTEA) Assay for Ezrin (EZR) using HepaRG (AID 2283491). The procedure, abridged:
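Read-out is EZR transcript level by qRT-PCR, normalized to three housekeeping genes and fitted bidirectionally against the DMSO control. Human HepaRG cells received test chemicals for 48 h at eight half-log concentrations up to 100 uM in 0.5% DMSO.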

Read-out in test [4]: Cytochrome P450 3A7 (Homo sapiens) (UniProt P24462)
Description: LTEA_HepaRG_CYP3A7: Life Technologies and Expression Analysis (LTEA) Assay for CYP3A7 using HepaRG (AID 2283492). The procedure, abridged: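 HepaRG cells plated 48 h, then dosed in serum-free induction medium for 48 h at 8 concentrations (top 100 uM, half-log steps, 0.5% DMSO). CYP3A7 mRNA by qRT-PCR, normalised to ACTB/GAPDH/POLR2A; bidirectional fit versus DMSO.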

Read-out in a further test: CYP3A5 (gene 1577)
The test can be described thus: LTEA_HepaRG_CYP3A5: Life Technologies and Expression Analysis (LTEA) Assay for CYP3A5 using HepaRG (AID 2283493). The method, boiled down:
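qRT-PCR read-out: CYP3A5 transcript in HepaRG lysates, housekeeping-normalized (ACTB/GAPDH/POLR2A), fitted bidirectionally against 0.5% DMSO baseline. Exposure 48 h, eight half-log concentrations up to 100 uM, duplicates.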

Read-out in test [5]: Fatty Acid-Binding Protein 1 (FABP1), FABP1 (gene 2168)
Description: LTEA_HepaRG_FABP1: Life Technologies and Expression Analysis (LTEA) Assay for Fatty Acid-Binding Protein 1 (FABP1) using HepaRG (AID 2283494). The method, boiled down: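 qRT-PCR readout of FABP1 transcript (normalized to three housekeeping genes) after 48 h chemical exposure of HepaRG cells; eight concentrations, half-log steps, max 100 uM, 0.5% DMSO vehicle; gain or loss fitted relative to DMSO baseline.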

Read-out in test [6]: Cytochrome P450 4A22 (Homo sapiens) (UniProt Q5TCH4)
Description: LTEA_HepaRG_CYP4A22: Life Technologies and Expression Analysis (LTEA) Assay for Cytochrome P450 4A22 (CYP4A22) using HepaRG (AID 2283495). The method, boiled down:
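qRT-PCR of CYP4A22 mRNA (Fluidigm TaqMan, normalized to three housekeeping genes) after 48 h chemical exposure of HepaRG cells; 8-point half-log series, top 100 uM, 0.5% DMSO vehicle. Bidirectional curve fitting vs DMSO baseline.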

Read-out in test [7]: Cytochrome P450 7A1 (Homo sapiens) (UniProt P22680)
Description: LTEA_HepaRG_CYP7A1: Life Technologies and Expression Analysis (LTEA) Assay for Cytochrome P450 7A1 (CYP7A1) using HepaRG (AID 2283496). The method, boiled down:
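Using 0.5% DMSO as vehicle and baseline, chemicals were tested in duplicate over an 8-point range from 100 uM on HepaRG cells for 48 h; qRT-PCR signals were normalised to ACTB, GAPDH and POLR2A.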

Read-out in test [8]: Glutathione S-Transferase (GSTA2), GSTA2 (gene 2939)
Description: LTEA_HepaRG_GSTA2: Life Technologies and Expression Analysis (LTEA) Assay for Glutathione S-Transferase (GSTA2) using HepaRG (AID 2283497). The method, boiled down: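 qRT-PCR readout of GSTA2 transcript, normalized to three housekeeping genes, fitted bidirectionally against 0.5% DMSO baseline. Differentiated HepaRG cells received compound for 48 h at 8 concentrations (top 100 uM, half-log steps).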

Read-out in test [9]: Glutamate-cysteine ligase catalytic (GCLC), GCLC (gene 2729)
Description: LTEA_HepaRG_GCLC: Life Technologies and Expression Analysis (LTEA) Assay for Glutamate-cysteine ligase catalytic (GCLC) using HepaRG (AID 2283498). The procedure, abridged:
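HepaRG, 48 h exposure, 8-pt half-log series from 100 uM, 0.5% DMSO vehicle; TaqMan qRT-PCR for GCLC mRNA, housekeeping-normalized; bidirectional curve fit vs DMSO baseline.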

Read-out in test [10]: growth arrest and DNA damage 45 (GADD45G), GADD45G (gene 10912)
Description: LTEA_HepaRG_GADD45G: Life Technologies and Expression Analysis (LTEA) Assay for growth arrest and DNA damage 45 (GADD45G) using HepaRG (AID 2283499). The method, boiled down: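 Differentiated human HepaRG cells in serum-free induction medium were exposed for 48 h to 8 half-log concentrations up to 100 uM in 0.5% DMSO, in duplicate. GADD45G mRNA was measured by TaqMan qRT-PCR, normalised to ACTB, GAPDH and POLR2A, and fitted bidirectionally against DMSO.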

Read-out in test [11]: Glutamate-cysteine ligase regulatory (GCLM), GCLM (gene 2730)
The test can be described thus: LTEA_HepaRG_GCLM: Life Technologies and Expression Analysis (LTEA) Assay for Glutamate-cysteine ligase regulatory (GCLM) using HepaRG (AID 2283500). The procedure, abridged: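 HepaRG, 48 h dosing, 100 uM top, half-log x8, 0.5% DMSO vehicle. Readout: GCLM mRNA by TaqMan qRT-PCR, housekeeping-normalized (ACTB/GAPDH/POLR2A). Curves fit bidirectionally vs DMSO baseline.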

Read-out in test [12]: Glutathione S-transferase M3 (GSTM3), GSTM3 (gene 2947)
Description: LTEA_HepaRG_GSTM3: Life Technologies and Expression Analysis (LTEA) Assay for Glutathione S-transferase M3 (GSTM3) using HepaRG (AID 2283501). The method, boiled down: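 Differentiated HepaRG cells in serum-free induction medium were exposed in duplicate for 48 h to 8 half-log concentrations up to 100 uM in 0.5% DMSO. GSTM3 mRNA was measured by TaqMan qRT-PCR, normalized to ACTB/GAPDH/POLR2A, and fitted bidirectionally versus DMSO.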

Read-out in test [13]: Heat shock 70 kDa protein 1 (HSPA1A), gene 3303
The test can be described thus: LTEA_HepaRG_HSPA1A: Life Technologies and Expression Analysis (LTEA) Assay for Heat shock 70 kDa protein 1 (HSPA1A) using HepaRG (AID 2283502). The procedure, abridged:
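HepaRG, 48 h exposure, 8-pt half-log CRC from 100 uM in 0.5% DMSO, duplicates. Readout: TaqMan qRT-PCR of HSPA1A mRNA, housekeeping-normalized (ACTB/GAPDH/POLR2A). Bidirectional fit vs 0.5% DMSO baseline.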

Read-out in test [14]: Hypoxia-inducible factor 1-alpha (Homo sapiens) (UniProt Q16665)
Description: LTEA_HepaRG_HIF1A: Life Technologies and Expression Analysis (LTEA) Assay for Hypoxia-inducible factor 1 (HIF1A) Trancription factor using HepaRG (AID 2283503). The procedure, abridged:
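Gain- or loss-of-signal HIF1A mRNA changes are fitted against a DMSO baseline. HepaRG cultures receive eight concentrations, highest 100 uM, for 48 h in serum-free induction medium with 0.5% DMSO.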

Read-out in test [15]: 3-Hydroxy-3-Methylglutaryl-CoA Synthase 2 (HMGCS2), HMGCS2 (gene 3158)
Description: LTEA_HepaRG_HMGCS2: Life Technologies and Expression Analysis (LTEA) Assay for 3-Hydroxy-3-Methylglutaryl-CoA Synthase 2 (HMGCS2) using HepaRG (AID 2283504). The procedure, abridged:
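Differentiated human HepaRG cells were exposed in duplicate for 48 h in serum-free induction medium to eight concentrations (top 100 uM, half-log steps, 0.5% DMSO). HMGCS2 mRNA was quantified by TaqMan qRT-PCR, normalised to ACTB, GAPDH and POLR2A, then fitted bidirectionally against DMSO.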

Read-out in a further test: HGF (gene 3082)
Description: LTEA_HepaRG_HGF: Life Technologies and Expression Analysis (LTEA) Assay for Hepatocyte Growth Facto (HGF) using HepaRG (AID 2283505). The procedure, abridged: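 Differentiated human HepaRG cells in serum-free induction medium were exposed in duplicate for 48 h to eight concentrations (top 100 uM, half-log steps, 0.5% DMSO). HGF mRNA was quantified by qRT-PCR, normalized to ACTB, GAPDH and POLR2A.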

Read-out in test [16]: Insulin Like Growth Factor 1 (IGF1), IGF1 (gene 3479)
Description: LTEA_HepaRG_IGF1: Life Technologies and Expression Analysis (LTEA) Assay for Insulin Like Growth Factor 1 (IGF1) using HepaRG (AID 2283506). The method, boiled down:
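qRT-PCR readout of IGF1 mRNA, normalized to three housekeeping genes, after 48 h chemical exposure of HepaRG cells. Concentrations: 8-point half-log series, top 100 uM, 0.5% DMSO vehicle. Gain or loss fitted against DMSO baseline.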

Read-out in test [17]: Insulin-like growth factor-binding protein 1 (IGFBP1), IGFBP1 (gene 3484)
The test can be described thus: LTEA_HepaRG_IGFBP1: Life Technologies and Expression Analysis (LTEA) Assay for Insulin-like growth factor-binding protein 1 (IGFBP1) using HepaRG (AID 2283508). The procedure, abridged: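 Differentiated human HepaRG cells in serum-free induction medium were exposed in duplicate for 48 h to eight concentrations, top 100 uM with half-log dilutions, in 0.5% DMSO. Transcript levels came from qRT-PCR normalised to ACTB, GAPDH and POLR2A, fitted bidirectionally against DMSO.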

Read-out in test [18]: Interleukin 6 (IL6), IL6 (gene 3569)
Description: LTEA_HepaRG_IL6: Life Technologies and Expression Analysis (LTEA) Assay for Interleukin 6 (IL6) using HepaRG (AID 2283509). The procedure, abridged:
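qRT-PCR read-out of IL6 transcript, normalized to three housekeeping genes, after 48 h chemical exposure of HepaRG cells; 8-point half-log series, top 100 uM, 0.5% DMSO vehicle. Bidirectional curve fitting against DMSO baseline.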

The structures appear in SMILES notation. Values joined by “and” are separate entries in the source; they are usually repeats but may differ in a detail not shown here. Equal values may be shown once. Some compounds were tested as several samples or in several runs, with calls that do not always agree. Active and inactive are the calls of the source. Rule for the calls: active = hit-call score of the fitted dose curve at least 0.9, where 1 is the maximum; inactive = score below 0.9.

Chain of Hypoxia-inducible factor 1-alpha (Homo sapiens) (Q16665 whole entry, looked up): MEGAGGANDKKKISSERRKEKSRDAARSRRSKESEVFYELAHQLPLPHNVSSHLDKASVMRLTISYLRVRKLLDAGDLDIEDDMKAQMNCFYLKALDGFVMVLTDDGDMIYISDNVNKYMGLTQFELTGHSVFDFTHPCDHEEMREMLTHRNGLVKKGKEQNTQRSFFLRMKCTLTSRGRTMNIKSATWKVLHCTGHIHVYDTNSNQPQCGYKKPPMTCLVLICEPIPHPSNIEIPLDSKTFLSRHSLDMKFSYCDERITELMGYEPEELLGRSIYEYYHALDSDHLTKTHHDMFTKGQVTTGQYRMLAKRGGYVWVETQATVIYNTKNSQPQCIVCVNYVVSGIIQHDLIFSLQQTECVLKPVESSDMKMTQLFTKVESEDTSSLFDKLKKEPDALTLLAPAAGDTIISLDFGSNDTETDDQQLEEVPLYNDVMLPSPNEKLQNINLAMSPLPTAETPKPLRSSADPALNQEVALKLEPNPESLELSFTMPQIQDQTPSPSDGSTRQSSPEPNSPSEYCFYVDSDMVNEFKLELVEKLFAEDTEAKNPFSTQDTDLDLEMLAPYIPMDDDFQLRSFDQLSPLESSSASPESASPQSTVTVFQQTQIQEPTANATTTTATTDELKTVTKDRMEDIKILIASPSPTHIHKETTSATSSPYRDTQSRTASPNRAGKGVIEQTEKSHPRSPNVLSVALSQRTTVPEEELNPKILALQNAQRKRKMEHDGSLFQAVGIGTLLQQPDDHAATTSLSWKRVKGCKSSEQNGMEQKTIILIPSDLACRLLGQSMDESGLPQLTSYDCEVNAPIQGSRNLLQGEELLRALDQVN
Chain of Cytochrome P450 3A7 (Homo sapiens) (P24462 whole entry, looked up): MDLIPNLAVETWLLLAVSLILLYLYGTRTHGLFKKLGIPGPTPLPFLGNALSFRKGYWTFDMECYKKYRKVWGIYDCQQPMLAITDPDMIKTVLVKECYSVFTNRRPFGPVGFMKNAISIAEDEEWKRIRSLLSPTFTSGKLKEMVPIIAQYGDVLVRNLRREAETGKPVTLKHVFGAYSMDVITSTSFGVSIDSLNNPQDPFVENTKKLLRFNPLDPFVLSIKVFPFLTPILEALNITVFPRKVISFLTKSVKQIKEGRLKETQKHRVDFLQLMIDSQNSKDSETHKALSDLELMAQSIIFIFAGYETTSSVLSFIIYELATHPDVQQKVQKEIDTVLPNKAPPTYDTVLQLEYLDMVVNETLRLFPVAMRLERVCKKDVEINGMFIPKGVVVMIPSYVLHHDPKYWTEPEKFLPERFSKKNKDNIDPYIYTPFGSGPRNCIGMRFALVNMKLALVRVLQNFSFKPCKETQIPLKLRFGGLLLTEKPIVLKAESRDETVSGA

For the compound `ClCC(Cl)CCl`, the compound was classed as inactive (in [1]; in test [2]; in test [3]; in [4]; with CYP3A5 (gene 1577); in test [5]). Further, the result in test [6], in [7], in [8], in test [9], in test [10] and in [11] was inactive. Moreover, the compound was called inactive (in test [12]; in test [13]; in [14]; in [15]; with HGF (gene 3082); in [16]). In addition, the compound was classed as inactive in test [17] and in test [18].

One may read the AC50 as the concentration at which the activity in the assay is half-maximal. In the case of `COc1cc(-c2ccc(N)c(OC)c2)ccc1N`, the AC50 in [1] was 13.3 µM (active); in [4], 82.9 µM (active); in test [5], 46.3 µM (active) and 32.8 µM (active); in test [6] it was 38.3 µM (active) and 50 µM (active); in test [7], 57.4 µM (active); in test [11], 50 µM (active). The half-maximal activity concentration (AC50) in test [13] was 75 µM (active); in test [15], 42.7 µM (active); in test [16], 39.4 µM (active) and 34.4 µM (active); in test [17], 86.9 µM (active); in test [18], 13 µM (active). In addition, the outcome (in test [1]; in test [2]; in test [3]; in [4]; in the test with CYP3A5 (gene 1577); in [7]) was inactive. Also, the outcome in [8], in [9], in [10], in [11], in [12] and in [13] was inactive. The compound was classed as inactive (in test [14]; in [15]; in the test with HGF (gene 3082); in test [17]; in test [18]).

As to `CC(C)(C)c1cc(O)ccc1O`, the result (in [1]; in [2]; in test [3]; in test [4]; with CYP3A5 (gene 1577); in test [5]) was inactive. Also, the compound was classed as inactive in test [6], in test [7], in [8], in [9], in [10] and in test [11]. Moreover, the outcome (in test [12]; in test [13]; in [15]; in the test with HGF (gene 3082); in test [16]; in [17]) was inactive. Moreover, in test [18], the outcome was inactive.
